# Measured values published in the supplement of paper PMC9446081.
# Out of some 39,000 compounds screened, about 220 (0.56%) showed activity. Shown is part of a subset that was picked to be rich in actives. A number with no mark means an inactive call.
# System: Escherichia coli K-12 BW25113
# Assay: relative growth (OD600 normalised to plate interquartile mean) (fraction); higher = less growth inhibition, active = 0.2 or less
# Conditions: 50 µM; LB; incubation time: overnight (16-24 h)
# 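Further: Wild-type cells incubated without shaking, value is the mean of two biological replicates.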
row,Compound,relative growth
1,Cn1c(=O)oc2cc(S(=O)(=O)N3CCC[C@H](C(=O)NN4CCOCC4)C3)ccc21,0.99
2,Cc1cn([C@@H]2C[C@@H](O)[C@H](CO)O2)c(=O)[nH]c1=O,0.991
3,Nc1nnc(-c2ccc([N+](=O)[O-])o2)o1,0.258
4,NC[C@H]1O[C@H](O[C@H]2[C@H](O)[C@@H](O[C@H]3O[C@H](CO)[C@@H](O)[C@H](N)[C@H]3O)[C@H](N)C[C@@H]2N)[C@H](N)C[C@@H]1O,0.0393 (active)
5,CN[C@H]1[C@@H](O[C@H]2[C@@H](O[C@H]3[C@@H](O)[C@@H](O)[C@@H](NC(=N)N)[C@@H](O)[C@@H]3NC(=N)N)O[C@@H](C)[C@@]2(O)C=O)O[C@@H](CO)[C@@H](O)[C@@H]1O.CN[C@H]1[C@@H](O[C@H]2[C@@H](O[C@H]3[C@@H](O)[C@@H](O)[C@@H](NC(=N)N)[C@@H](O)[C@@H]3NC(=N)N)O[C@@H](C)[C@@]2(O)C=O)O[C@@H](CO)[C@@H](O)[C@@H]1O.O=S(=O)(O)O.O=S(=O)(O)O.O=S(=O)(O)O,0.372
6,CC(=O)NCC1CN(c2ccc(N3CCOCC3)c(F)c2)C(=O)O1 (configuration not stated),0.701
7,N[C@@H]1CC[C@@H](c2ccc(Cl)c(Cl)c2)c2ccccc21,0.0794 (active)
8,CCC1OC(=O)C(C)C(OC2CC(C)(OC)C(O)C(C)O2)C(C)C(OC2OC(C)CC(N(C)C)C2O)C(C)(O)CC(C)C(=O)C(C)C(O)C1(C)O.CCCCCCCCCCCCCCCCCC(=O)O (configuration not stated),0.665
9,CC(C)NC(=N)NC(=N)Nc1ccc(Cl)cc1.Cl,0.965
10,CN(C)c1cc(NC(=O)CNC(C)(C)C)c(O)c2c1CC1CC3C(N(C)C)C(O)=C(C(N)=O)C(=O)C3(O)C(O)=C1C2=O (configuration not stated),1.06
11,COC12C(COC(N)=O)C3=C(C(=O)C(C)=C(N)C3=O)N1CC1NC12 (configuration not stated),0.0503 (active)
12,CC1CCC2(C)C(C=O)=CCCC2C1(C)CC1OC(O)C(=O)C12CO2 (configuration not stated),0.0462 (active)
13,COc1ccc2cc1Oc1ccc(cc1)C[C@H]1c3c(cc4c(c3Oc3cc5c(cc3OC)CCN(C)[C@@H]5C2)OCO4)CCN1C,0.993
14,CC(C)CC#Cc1cnc2c(c1)C(=O)N([C@@H](C)CO)C[C@@H](C)[C@@H](CN(C)C(=O)CCN1CCCCC1)O2,0.965
15,CN[C@@H]1[C@@H](O[C@H]2O[C@H](CO)[C@@H](N)[C@H](O)[C@H]2O)O[C@H]2C[C@@H](N)[C@H](O[C@H]3[C@H](O)[C@@H](O)[C@H](N)C[C@@H]3N)O[C@@H]2[C@@H]1O,0.978
16,CCCCCCCCCCCCCCCC[N+](C)(C)CCN(Cc1ccc(OC)cc1)c1ncccn1,0.555
17,Cc1cn2nc([C@@H]3CCCCN3C(=O)c3cc(Cl)ccc3NS(C)(=O)=O)cc2nc1N1CC[C@H](N)C1,0.981
18,CS(=O)(=O)NC[C@@H]1OC[C@@H]2CCN(C(=O)c3ccnnc3)C[C@@H]21,1.02
19,C[C@H]1CN([C@@H](C)CO)C(=O)Cc2cc(NS(=O)(=O)c3ccc(Cl)cc3)ccc2O[C@H]1CN(C)Cc1ccc(-c2ccccc2)cc1,0.992
20,Cc1noc(C)c1NC(=O)Nc1ccc2c(c1)C(=O)N([C@@H](C)CO)C[C@@H](C)[C@@H](CN(C)C(=O)c1ccccc1)OCCCC[C@@H](C)O2,0.977
21,CCC1OC(=O)C(C)C(OC2CC(C)(OC)C(O)C(C)O2)C(C)C(OC2OC(C)CC(N(C)C)C2O)C(C)(O)CC(C)C2NC(COCCOC)OC(C2C)C1(C)O (configuration not stated),0.433
22,COc1ccc(-c2cn(CCCNC(=O)[C@H](Cc3ccccc3)NS(=O)(=O)c3ccc(C)cc3)nn2)cc1OC,1.02
23,C[C@@H]1CN([C@H](C)CO)C(=O)CCCn2nncc2CO[C@H]1CN(C)S(=O)(=O)c1ccc(-c2ccccc2)cc1,0.979
24,C[C@H](CO)N1C[C@H](C)[C@@H](CN(C)S(=O)(=O)c2ccc(F)cc2)Oc2ccc(NC(=O)c3ccncc3)cc2CC1=O,0.989
25,Cl.NCCCC(=O)O [gamma-AMINOBUTYRIC ACID HYDROCHLORIDE],0.905
26,CC1=C(C(=O)O)N2C(=O)C(NC(=O)C(N)C3=CCC=CC3)C2SC1 (configuration not stated),1.07

row,Compound,relative growth
1,C[C@H](CO)N1C[C@H](C)[C@@H](CN(C)C(=O)c2cnccn2)Oc2cc(Br)ccc2S1(=O)=O,0.986
2,C[C@@H]1CN([C@H](C)CO)C(=O)Cc2cc(NC(=O)CCN3CCOCC3)ccc2O[C@H]1CN(C)Cc1ccc(C(=O)O)cc1,1.03
3,C=C1c2cccc(O)c2C(=O)[C@@H]2C(=O)[C@]3(O)C(=O)[C@@H](C(N)=O)C(=O)[C@@H](N(C)C)[C@@H]3[C@@H](O)[C@H]12,0.0752 (active)
4,NCC[C@@H]1CC[C@H](NC(=O)C2CC2)[C@H](CO)O1,0.995
5,COc1ccc(S(=O)(=O)Nc2cccc3c2O[C@H](CN(C)S(=O)(=O)c2cn(C)cn2)[C@@H](C)CN([C@H](C)CO)C3=O)cc1,1.01
6,CN(C)c1ccc(O)c2c1CC1CC3C(N(C)C)C(O)=C(C(N)=O)C(=O)C3(O)C(O)=C1C2=O.Cl (configuration not stated),0.0626 (active)
7,C[C@@H]1CN([C@@H](C)CO)C(=O)Cc2cc(NC(=O)C3CCCCC3)ccc2O[C@H]1CN(C)C(=O)Nc1cccc2ccccc12,1.01
8,COC(=O)C(=C1OC(=O)C(c2ccccc2)=C1O)c1ccccc1,0.951
9,CCc1c(C)[nH]c(=S)c(C#N)c1C,1.01
10,CC(C)NC(=O)N[C@H]1CC[C@H](CCN)O[C@@H]1CO,0.987
11,CN(C)CC(=O)N[C@@H]1CC[C@@H](CC(=O)O)O[C@@H]1CO,0.983
12,CO[C@H]1C[C@H](O[C@H]2[C@H](C)[C@@H](O[C@H]3O[C@H](C)C[C@H](N(C)C)[C@H]3O)[C@@H](C)C[C@]3(CO3)C(=O)[C@H](C)[C@@H](O)[C@@H](C)[C@@H](C)OC(=O)[C@@H]2C)O[C@@H](C)[C@@H]1O,0.954
13,Oc1c(I)cc(I)c2cccnc12,1.04
14,CO[C@@]12[C@@H]3N[C@@H]3CN1C1=C(C(=O)C(N)=C(C)C1=O)[C@@H]2COC(N)=O,0.0651 (active)
15,c1ccc(-c2ccnc(-c3cc(-c4ccccc4)ccn3)c2)cc1,0.99
16,C[C@@H]1CN([C@H](C)CO)C(=O)c2cc(NC(=O)C3CCCCC3)ccc2O[C@@H](C)CCCCO[C@@H]1CN(C)S(=O)(=O)c1cccs1,0.933
17,CC(C)NC(=O)N[C@@H]1CC[C@@H](CCN)O[C@H]1CO,0.989
18,NC[C@H]1O[C@H](O[C@@H]2[C@H](O)[C@@H](O[C@H]3O[C@H](CO)[C@@H](O)[C@H](N)[C@H]3O)[C@H](N)C[C@@H]2N)[C@H](O)[C@@H](O)[C@@H]1O,0.983
19,CC(C)CCCC(=O)N[C@@H](CCNCS(=O)(=O)O)C(=O)N[C@H](C(=O)N[C@@H](CCNCS(=O)(=O)O)C(=O)N[C@H]1CCNC(=O)[C@H]([C@@H](C)O)NC(=O)[C@H](CCNCS(=O)(=O)O)NC(=O)[C@H](CCNCS(=O)(=O)O)NC(=O)[C@H](CC(C)C)NC(=O)[C@H](CC(C)C)NC(=O)[C@H](CCNCS(=O)(=O)O)NC1=O)[C@@H](C)O,0.0299 (active)
20,C[C@H]1CN([C@@H](C)CO)C(=O)c2cc(-c3ccc(C(=O)N(C)C)cc3)cnc2O[C@H]1CN(C)C(=O)c1ccncc1,0.964
21,CC[C@@H](C)[C@H]1O[C@@]2(CC[C@@H]1C)C[C@H]1C[C@@H](CC=C(C)[C@@H](O[C@H]3C[C@@H](OC)[C@@H](O[C@H]4C[C@@H](OC)[C@@H](O)[C@@H](C)O4)[C@@H](C)O3)[C@@H](C)C=CC=C3CO[C@H]4[C@@H](O)C(C)=C[C@@H](C(=O)O1)[C@]34O)O2.CO[C@H]1C[C@@H](O[C@@H]2[C@@H](OC)C[C@@H](O[C@@H]3C(C)=CC[C@@H]4C[C@@H](C[C@@]5(CC[C@@H](C)[C@H](C(C)C)O5)O4)OC(=O)[C@@H]4C=C(C)[C@H](O)[C@@H]5OCC(=CC=C[C@@H]3C)[C@@]45O)O[C@@H]2C)O[C@@H](C)[C@@H]1O,1
22,COc1ccc(S(=O)(=O)Nc2cccc3c2O[C@@H](CN(C)C(=O)NC(C)C)[C@H](C)CN([C@H](C)CO)C3=O)cc1,0.978
23,O=C(C[C@@H]1C[C@@H]2c3cc(NS(=O)(=O)c4ccc(F)cc4)ccc3O[C@@H]2[C@H](CO)O1)NC1CCCC1,0.992
24,NCC1OC(OC2C(CO)OC(OC3C(O)C(N)CC(N)C3OC3OC(CN)C(O)C(O)C3N)C2O)C(N)C(O)C1O.O=S(=O)(O)O.O=S(=O)(O)O.O=S(=O)(O)O (configuration not stated),1.2
25,CCC1OC(=O)C(C)C(OC2CC(C)(OC)C(O)C(C)O2)C(C)C(OC2OC(C)CC(N(C)C)C2O)C(C)(O)CC(C)CN(C)C(C)C(O)C1(C)O (configuration not stated),0.0435 (active)
26,C[C@@H]1CN([C@H](C)CO)C(=O)Cc2cc(NC(=O)Nc3ccc4c(c3)OCO4)ccc2O[C@@H]1CN(C)Cc1ccc(C(F)(F)F)cc1,1.02
